# PubChem BioAssay AID1159580 (chemical genetic matrix, 2015)
# Values joined by “and” are separate entries in the source; they are usually repeats but may differ in a detail not shown here. Equal values may be shown once. Among all 5,500 compounds or so, about 2,000 (36%) were called active. About 18% were inconclusive and are not listed. The list shows a part of the results. A number with no mark means an inactive call. Rule as the data show it: active = normalized growth mostly below about 0.91 (no sharp cut-off); inconclusive = no clear call, values can overlap the other calls; inactive = mostly above about 0.92.
# Test: chemical genetic growth profiling, strain panel (AID 1159580);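 also: tested at 20 µM; growth read once vehicle control cultures reached saturation at 30 °C; 1 = growth at the plate median or of vehicle wells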
# Settings: S. cerevisiae deletion strains, growth OD
structure (smiles),measurement,setting,value
C=CCc1ccc2c(c1)OCO2,normalized growth,"locus YAL013W, strain DEP1, stronger effect = lower value",0.863 (active)
same,normalized growth,"locus YAL021C, strain ccr4, stronger effect = lower value",1.02
same,normalized growth,"locus YAL026C, strain drs2, stronger effect = lower value",1.04
same,normalized growth,"locus YAL030W, strain snc1, stronger effect = lower value",1.01
same,normalized growth,"locus YBL061C, strain skt5, stronger effect = lower value",1.02
same,normalized growth,"locus YBR009C, strain hhf1, stronger effect = lower value",1.05
same,normalized growth,"locus YBR021W, strain FUR4, stronger effect = lower value",1.03
same,normalized growth,"locus YBR023C, strain chs3, stronger effect = lower value",1.03
same,normalized growth,"locus YBR171W, strain sec66, stronger effect = lower value",1.02
same,normalized growth,"locus YBR229C, strain ROT2, stronger effect = lower value",1.02
same,normalized growth,"locus YBR231C, strain swc5, stronger effect = lower value",1.01
same,normalized growth,"locus YBR279W, strain paf1, stronger effect = lower value",1.03
same,normalized growth,"locus YCL011C, strain gbp2, stronger effect = lower value",1.03
same,normalized growth,"locus YCL016C, strain dcc1, stronger effect = lower value",1.05
same,normalized growth,"locus YCL029C, strain bik1, stronger effect = lower value",0.99
same,normalized growth,"locus YCL061C, strain MRC1, stronger effect = lower value",1.06
same,normalized growth,"locus YCL069W, strain vba3, stronger effect = lower value",1.01
same,normalized growth,"locus YCR088W, strain abp1, stronger effect = lower value",1.02
same,normalized growth,"locus YDL005C, strain med2, stronger effect = lower value",1.02
same,normalized growth,"locus YDL035C, strain GPR1, stronger effect = lower value",1.03
same,normalized growth,"locus YDL040C, strain nat1, stronger effect = lower value",1.01
same,normalized growth,"locus YDL074C, strain BRE1, stronger effect = lower value",1.02
same,normalized growth,"locus YDL101C, strain DUN1, stronger effect = lower value",0.999
same,normalized growth,"locus YDL185W, strain tfp1, stronger effect = lower value",1.01
same,normalized growth,"locus YDL192W, strain arf1, stronger effect = lower value",0.99
same,normalized growth,"locus YDR001C, strain nth1, stronger effect = lower value",1.02
same,normalized growth,"locus YDR069C, strain doa4, stronger effect = lower value",1.03
same,normalized growth,"locus YDR101C, strain arx1, stronger effect = lower value",0.985
same,normalized growth,"locus YDR137W, strain rgp1, stronger effect = lower value",1.05
same,normalized growth,"locus YDR159W, strain sac3, stronger effect = lower value",0.976
same,normalized growth,"locus YDR162C, strain NBP2, stronger effect = lower value",1.01
same,normalized growth,"locus YDR195W, strain ref2",0.982
same,normalized growth,"locus YDR297W, strain sur2, stronger effect = lower value",1.01
same,normalized growth,"locus YDR318W, strain mcm21, stronger effect = lower value",0.996
same,normalized growth,"locus YDR334W, strain swr1, stronger effect = lower value",1.03
same,normalized growth,"locus YDR335W, strain msn5, stronger effect = lower value",1.02
same,normalized growth,"locus YDR388W, stronger effect = lower value",0.987
same,normalized growth,"locus YDR392W, strain spt3, stronger effect = lower value",0.965
same,normalized growth,"locus YDR502C, strain sam2, stronger effect = lower value",0.992
same,normalized growth,"locus YEL003W, strain gim4, stronger effect = lower value",1.02
same,normalized growth,"locus YEL037C, strain rad23, stronger effect = lower value",1.02
same,normalized growth,"locus YEL061C, strain CIN8 (second series), stronger effect = lower value",1.02
same,normalized growth,"locus YEL061C, strain CIN8, stronger effect = lower value",1
same,normalized growth,"locus YER015W, strain faa2, stronger effect = lower value",1.01
same,normalized growth,"locus YER016W, strain bim1, stronger effect = lower value",1
same,normalized growth,"locus YER110C, stronger effect = lower value",0.982
same,normalized growth,"locus YER111C, strain swi4, stronger effect = lower value",1.02
same,normalized growth,"locus YER155C, strain BEM2 (second series), stronger effect = lower value",0.956
same,normalized growth,"locus YER155C, strain BEM2, stronger effect = lower value",0.999
same,normalized growth,"locus YER167W, strain BCK2, stronger effect = lower value",1.02
same,normalized growth,"locus YFR010W, strain ubp6, stronger effect = lower value",1.05
same,normalized growth,"locus YGL078C, strain dbp3, stronger effect = lower value",0.993
same,normalized growth,"locus YGL086W, strain mad1, stronger effect = lower value",0.988
same,normalized growth,"locus YGL167C, strain pmr1, stronger effect = lower value",1.02
same,normalized growth,"locus YGL173C, strain kem1, stronger effect = lower value",1.02
same,normalized growth,"locus YGL227W, strain vid30, stronger effect = lower value",1.01
same,normalized growth,"locus YGL240W, strain doc1, stronger effect = lower value",0.972
same,normalized growth,"locus YGL248W, strain PDE1, stronger effect = lower value",1.01
same,normalized growth,"locus YGL253W, strain hxk2, stronger effect = lower value",1.04
same,normalized growth,"locus YGR135W, strain pre9, stronger effect = lower value",1.01
same,normalized growth,"locus YGR229C, strain SMI1, stronger effect = lower value",1.03
same,normalized growth,"locus YGR252W, strain gcn5, stronger effect = lower value",1.06
same,normalized growth,"locus YHR013C, strain ard1, stronger effect = lower value",1.06
same,normalized growth,"locus YHR027C, strain rpn1, stronger effect = lower value",1.02
same,normalized growth,"locus YHR030C, strain SLT2, stronger effect = lower value",1 and 0.954
same,normalized growth,"locus YHR079C, strain IRE1 (second series), stronger effect = lower value",0.989
same,normalized growth,"locus YHR079C, strain IRE1, stronger effect = lower value",0.965
same,normalized growth,"locus YHR094C, strain hxt1, stronger effect = lower value",0.981
same,normalized growth,"locus YHR129C, strain ARP1, stronger effect = lower value",1
same,normalized growth,"locus YHR142W, strain chs7, stronger effect = lower value",1.07
same,normalized growth,"locus YHR200W, strain rpn10, stronger effect = lower value",0.99
same,normalized growth,"locus YIL066C, strain RNR3, stronger effect = lower value",1.02
same,normalized growth,"locus YIL073C, strain SPO22, stronger effect = lower value",1.01
same,normalized growth,"locus YIL125W, strain kgd1, stronger effect = lower value",0.988
same,normalized growth,"locus YIR030C, strain dcg1, stronger effect = lower value",0.988
same,normalized growth,"locus YJL092W, strain hpr5, stronger effect = lower value",1.03
same,normalized growth,"locus YJL095W, strain BCK1 (second series), stronger effect = lower value",1.03
same,normalized growth,"locus YJL095W, strain BCK1, stronger effect = lower value",1.01
same,normalized growth,"locus YJL115W, strain asf1, stronger effect = lower value",1.02
same,normalized growth,"locus YJL129C, strain trk1, stronger effect = lower value",1.01
same,normalized growth,"locus YJL134W, strain LCB3, stronger effect = lower value",1
same,normalized growth,"locus YJL154C, strain vps35, stronger effect = lower value",1.01
same,normalized growth,"locus YJL164C, strain tpk1, stronger effect = lower value",1.04
same,normalized growth,"locus YJL166W, strain qcr8, stronger effect = lower value",1.04
same,normalized growth,"locus YJL168C, strain set2, stronger effect = lower value",0.987
same,normalized growth,"locus YJL187C, strain SWE1 (second series), stronger effect = lower value",1.01
same,normalized growth,"locus YJL187C, strain SWE1, stronger effect = lower value",1.03
